The whole screen tested about 67,000 compounds, of which about 300 (0.45%) showed an effect of 50% or more. Many of the other results were omitted from the sample, so strong results are more common in it than they were.
These molecules were tested against Polyketide synthase Pks13 (Mycobacterium tuberculosis (strain ATCC 25618 / H37Rv)) (UniProt I6X8D2) (assay: Mycobacterium tuberculosis Polyketide synthase 13 Thioesterase (PKS13)). Conditions: 30 µM.
Assay type: functional
Parameters: scale not given: in the data most compounds retested in dose-response had high values

Chain of Polyketide synthase Pks13 (Mycobacterium tuberculosis (strain ATCC 25618 / H37Rv)) (I6X8D2 whole entry): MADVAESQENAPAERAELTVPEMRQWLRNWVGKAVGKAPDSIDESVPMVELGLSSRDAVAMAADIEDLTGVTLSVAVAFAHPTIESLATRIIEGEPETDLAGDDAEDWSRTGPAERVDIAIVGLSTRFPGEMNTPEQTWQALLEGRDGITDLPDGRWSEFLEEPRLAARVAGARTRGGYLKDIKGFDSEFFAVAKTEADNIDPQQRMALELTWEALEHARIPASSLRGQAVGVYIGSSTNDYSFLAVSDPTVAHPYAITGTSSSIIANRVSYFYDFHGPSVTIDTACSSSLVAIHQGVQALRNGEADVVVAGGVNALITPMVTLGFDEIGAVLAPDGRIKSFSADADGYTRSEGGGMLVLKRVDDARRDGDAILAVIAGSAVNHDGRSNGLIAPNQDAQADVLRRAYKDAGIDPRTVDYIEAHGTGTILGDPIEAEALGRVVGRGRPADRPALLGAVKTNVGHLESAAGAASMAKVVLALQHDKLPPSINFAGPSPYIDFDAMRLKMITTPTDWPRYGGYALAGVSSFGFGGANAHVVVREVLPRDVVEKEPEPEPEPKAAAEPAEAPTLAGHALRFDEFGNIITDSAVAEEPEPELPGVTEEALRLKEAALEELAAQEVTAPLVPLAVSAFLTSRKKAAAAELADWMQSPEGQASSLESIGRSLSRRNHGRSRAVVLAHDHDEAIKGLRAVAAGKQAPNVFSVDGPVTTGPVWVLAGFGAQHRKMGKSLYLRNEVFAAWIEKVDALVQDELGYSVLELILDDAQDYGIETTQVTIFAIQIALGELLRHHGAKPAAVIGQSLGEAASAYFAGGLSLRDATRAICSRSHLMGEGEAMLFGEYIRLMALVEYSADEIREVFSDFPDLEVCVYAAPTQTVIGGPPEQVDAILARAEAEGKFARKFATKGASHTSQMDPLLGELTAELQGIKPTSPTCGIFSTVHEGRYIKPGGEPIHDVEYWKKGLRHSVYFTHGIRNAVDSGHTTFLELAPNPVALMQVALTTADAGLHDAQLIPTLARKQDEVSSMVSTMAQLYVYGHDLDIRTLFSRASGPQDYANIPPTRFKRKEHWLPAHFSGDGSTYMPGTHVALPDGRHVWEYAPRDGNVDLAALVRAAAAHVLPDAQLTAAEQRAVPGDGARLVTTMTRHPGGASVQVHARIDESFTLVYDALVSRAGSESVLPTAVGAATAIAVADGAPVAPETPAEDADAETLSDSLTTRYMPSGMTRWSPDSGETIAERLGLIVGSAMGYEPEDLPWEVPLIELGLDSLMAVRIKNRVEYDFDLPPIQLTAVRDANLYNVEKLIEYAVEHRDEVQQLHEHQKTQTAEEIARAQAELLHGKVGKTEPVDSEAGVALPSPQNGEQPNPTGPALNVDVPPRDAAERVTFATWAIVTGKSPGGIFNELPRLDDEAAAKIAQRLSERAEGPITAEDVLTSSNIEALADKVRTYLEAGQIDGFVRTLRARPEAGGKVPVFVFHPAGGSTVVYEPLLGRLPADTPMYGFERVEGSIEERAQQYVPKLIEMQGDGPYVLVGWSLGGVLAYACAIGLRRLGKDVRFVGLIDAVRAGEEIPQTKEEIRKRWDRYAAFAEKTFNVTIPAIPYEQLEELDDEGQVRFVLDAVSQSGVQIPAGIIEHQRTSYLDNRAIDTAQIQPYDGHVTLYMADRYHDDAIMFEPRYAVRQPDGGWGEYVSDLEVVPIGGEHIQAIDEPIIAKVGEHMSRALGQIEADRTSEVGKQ

Compound	Percent Effect [%]
Cc1cccc(CN2C(=O)C[C@H]3[C@@H]2CCN3Cc2ccco2)n1	-23.1
FC(F)(F)c1cc(C2CCN(c3cnccn3)CC2)n2ccnc2n1	18.1
CC(C)C(=O)N1CCC(n2nc(-c3ccco3)ccc2=O)CC1	0.602
CC1(NC(=O)Cc2csc(-c3ccccc3Cl)n2)CCS(=O)(=O)C1 (configuration not stated)	-7.78
COCCCN1C(=O)CC[C@H]2CN(Cc3cc4ccccc4o3)CC[C@H]21	-4.88
O=C(Cc1cccc(F)c1)N1CCc2ncnc(NC3CC3)c2CC1	121
CC(C)(CO)CCCNC(=O)NC1(C)Cc2ccccc2C1	0.272
Cc1nc(-c2ccc(Cl)s2)sc1C(=O)N(C)CC(N)=O	88.9
Cc1nn(C)c(C)c1-c1cc(-c2cc(CC(=O)O)cs2)nc(N)c1C#N	47.9
CCc1nc(C2CCCN2C(=O)c2nccnc2N)no1 (configuration not stated)	29.6
Cc1cnc(N2CC[C@H]3[C@@H]2CCC(=O)N3c2ccccc2)nc1	-48.4
CS(=O)(=O)N[C@@H]1CN(Cc2ccoc2)C[C@@H]2CCCO[C@@H]21	-30.2
COCCCC1CCN([C@@H]2c3ccccc3C3(CCNCC3)[C@H]2O)CC1	-6.55
O=C(C1CCOCC1)N1CC[C@H]2[C@H]1CCN2c1nncs1	-28.6
COc1cc(/C=C/c2ncc(C(=O)O)s2)cc(OC)c1	19.6
COCCN1C[C@H]2CN(C(=O)c3ccc4c(c3)OCO4)CCN2C1=O	8.89
CO[C@@H]1CCN(c2ncc(F)cn2)[C@@H]2CN(CC3CC3)C[C@@H]21	-32.1
CC(=O)NC[C@@]1(COc2cnccn2)C[C@@H](O)[C@@H](O)C1	-8.58
Cc1cc(C)n(-c2cncc(NCCNC(=O)CC3CCCC3)n2)n1	-10.3
CN1CCN2C[C@@H](CO)[C@H](c3ccccc3)[C@H]2C1	1.92
COCCN1C[C@H]2CC[C@@H]1CN(CC(=O)Nc1ccn(C)n1)C2	-11.6
Cn1nccc1CCC(=O)N1CCC(c2cnccn2)CC1	-6.75
CN1CC2(CCCN(Cc3nnc(-c4ccccc4)o3)CC2)OC1=O (configuration not stated)	-7.32

Compound	Percent Effect [%]
Cc1ccc(CN2CC[C@@]3(O)CCN(S(=O)(=O)N(C)C)C[C@H]3C2)cc1C	-28.6
COCCN1C(=O)[C@]2(CC[C@@H]3CN(C(=O)NCC(C)C)C[C@@H]32)N=C1C	-6.17
CS(=O)(=O)CC(=O)N1C[C@H]2CCC[C@@]2(COCc2ccncc2)C1	-8.5
CS(=O)(=O)NC[C@]12COC[C@H]1CN(C(=O)c1ccncn1)C2	-5.6
Cc1cc(F)ccc1C(=O)N1C[C@@H]2COC[C@]2(CN(C)C)C1	-28.5
CCOC(=O)CNC(=O)NCc1cc(C)n(-c2ccccc2OC)c1C	50
O=S(=O)(c1c(N2CCCC2)ccc2nonc12)N1CCCC1	32.4
O=C(NC1CCC1)[C@H]1C[C@@H]2CN(C(=O)Nc3ccc(F)cc3)C[C@H]1O2	5.75
CC(=O)N1CCCC1c1ccc(Br)cn1 (configuration not stated)	61.5
CC(C)OCc1ncn2c1CN(Cc1nccs1)CCC2	54.5
O=C1CC[C@H]2CN(Cc3cccc(F)c3)CC[C@H]2N1CCc1c[nH]cn1	-22.1
Cc1cccc(-c2ccc(C(=O)NCC3CCOC3)c(=O)[nH]2)c1 (configuration not stated)	-6.84
CN1CCN(C(=O)c2cnc3c(cnn3C3CCCC3)c2)CC1	-58.3
O=C([C@H]1COC[C@H]2CN(C3CCOCC3)C[C@H]21)N1CCCCO1	-4.79
CCc1cnc(N2CC[C@H]3[C@@H]2CCC(=O)N3CC2CCOCC2)nc1	88.2
COCCN(C)CC(=O)N1C[C@H]2CC[C@@H]1CN(C(=O)c1ccncc1)C2	-9.17
Cc1noc(C)c1C(=O)N1CCCCC1c1cc(C)n2ccnc2n1 (configuration not stated)	-1.89
Cc1cnc(N2CC[C@@H]3O[C@@H](COCC(=O)N(C)C)CC[C@@H]32)nc1	-4.2
CC(C)N1C(=O)CO[C@H]2CCN(C(=O)c3ccc4c(c3)CCC4)CC[C@@H]21	13
CC(C)c1cc(NC(=O)CN2CCC(N3CCNC3=O)CC2)on1	0.26
CCn1ncc(-c2cc(C(F)F)n3nc(CCC(=O)O)nc3n2)c1C	15.6
O=C1CCCN1Cc1ncn2c1CN(C(=O)NC1CCCC1)CCC2	60.1
CCNC(=O)CCC(=O)N1CCC(Oc2cc(C)ccc2C)CC1	-5.09

Compound	Percent Effect [%]
CN(C)C[C@H]1C[C@@H](CO)CN(C(=O)c2cc(=O)[nH]c3cc(F)ccc23)C1	-20
O=C1CC(c2cccc(Cl)c2)c2snc(C(=O)O)c2N1 (configuration not stated)	-0.952
O=C(c1ccc(-n2cncn2)cc1)N1CCN(c2cnccn2)CC1	-11.1
CC1(C)Cc2ccccc2-c2nc(NCCO)[nH]c(=O)c21	88.1
Cc1ccc2[nH]c(CO[C@H]3CN(c4ccc(C#N)cn4)C[C@H]3F)nc2c1	53.9
CCN1C[C@H]2CCN(C(=O)Nc3ccccc3C)CC[C@H]2S1(=O)=O	-46.2
c1cnc(NC[C@H]2OC[C@@H]3CCN(Cc4cccnc4)C[C@@H]32)nc1	-692
O=c1[nH]c(NC2CCCC2)nc2nccc(-c3ccco3)c12	52.1
NC(=O)c1cc(C2CC2)nc2ccc(F)cc12	87.8
O=C(N[C@H]1CN[C@H]2CCCO[C@H]21)c1ccno1	-17
Cc1cc(NC(=O)CN2CCC(N3CCNC3=O)CC2)on1	-25.3
CNc1ncc(CN(C)C(=O)c2cccc(Cn3cccn3)c2)cn1	118
Cn1cnc(-c2nc(C(=O)NCCN3CCOCC3)c3ccccn23)c1	141
Fc1ccc(CN2CCO[C@H]3[C@H](OCC4CC4)CC[C@@H]32)cc1	-2.1
CCS(=O)(=O)N1CCc2cc(C(=O)N(C)C)c(NCC3CC3)nc2CC1	-30.5
CCOCCCNC(=O)c1cn(C(C)(C)C)c2ncccc12	60.2
Cc1csc(CCNCc2cnc3c(c2)c(C)nn3C)n1	-13.2
Cc1ccc(C)c(OC2CCN(C(=O)NCC(=O)N3CCCC3)CC2)c1	-7.72
Cc1noc([C@]23COC[C@H]2CN(S(=O)(=O)N(C)C)C3)n1	-30.1
Cc1ccc(CN2CCCC(c3nn(C)c4nccnc34)C2)s1 (configuration not stated)	115
CCOC(=O)[C@@H]1[C@@H](c2ccccc2)CN2CCN(C(=O)N(C)C)C[C@H]12	-2.04
O=C(C1CC1)N1C[C@H]2CCCN(S(=O)(=O)c3cccc(F)c3)[C@H]2C1	-2.59
O=C(OCC1CCN(c2ccccc2)C1)c1cscn1 (configuration not stated)	62.9

Compound	Percent Effect [%]
Cn1cc(Br)c(C(=O)NCCn2cc(Br)cn2)n1	-18.6
Cc1cccc(CN2C[C@H]3C[C@H](C(=O)NCc4cccnc4)[C@@H](C2)O3)c1	2.63
CC(C)c1cc(N2CC[C@H](F)C2)n2nccc2n1	-11.1
COCCc1noc(-c2cn(Cc3ccc(OC)cc3)nn2)n1	-2.84
Cn1cnc2c1C(COCC1CCOCC1)CN(C1CCOCC1)C2 (configuration not stated)	-38
Cc1cnc(N2C[C@@H]3[C@@H](C2)OCC(=O)N3CCN(C)C)nc1	3.47
CCS(=O)(=O)NCC1CCN(c2cnccn2)CC1	-18.7
Cn1cc(NC(=O)c2cc[nH]n2)cc(Cl)c1=O	70.5
CCc1ccc(C(O)CN2CCN(c3cccc(OC)c3)CC2)cc1 (configuration not stated)	56.5
COc1ccc(CCNC(=O)C(C)Nc2ccc(C)c(C)c2)cc1 (configuration not stated)	1.46
CCCNC(=O)c1cc2c(nc1O)CCC(C)C2 (configuration not stated)	-24.6
COCC(=O)N1C[C@H]2CNC[C@@]2(C(=O)NCc2cccc3[nH]ccc23)C1	-18.7
CNC(=O)c1cc2c(nc1N(C)C)CCN(C)CC2	-20.6
COC(=O)c1cc(NC2CCN(CC(F)(F)F)C2=O)ccc1C (configuration not stated)	9.8
O=c1[nH]c(N2CCCCC2)nc2nccc(-c3ccc4c(c3)OCO4)c12	-6.64
Cc1cnn(CC2CCCN2Cc2cc(=O)n3ccccc3n2)c1 (configuration not stated)	2.94
COC(=O)C(C)(C)NC(=O)c1cc2sc(N(C)C)nc2s1	52.3
O=C(c1ncccn1)N1C[C@@H]2COC[C@]2(COCc2cccnc2)C1	-13.2
Cc1nc(-c2ccc(Cl)s2)sc1C(=O)NCCCC(N)=O	54.9
O=C(c1ccc(O)cc1)N1C[C@@H]2OCCN(c3ncccn3)[C@@H]2C1	-11.4
N#Cc1c(C2CC2)cc(-c2ccc(O)cc2)nc1N	44.4
Clc1ccc(-c2nnc([C@H]3CCN(C4CCCCC4)C3)o2)cc1	-3.49
O=S(=O)(c1ccccc1)N1C[C@@H]2CCCCN(Cc3cccs3)[C@@H]2C1	-1.03

Compound	Percent Effect [%]
O=C(O)[C@]12CCCN(Cc3ccccc3)C[C@H]1CN(c1ncccn1)C2	-25.9
CNC(=O)c1cc2c(nc1NCC1CC1)CCN(S(C)(=O)=O)CC2	55.9
Cc1cccc(CN2C[C@@H]3CN(C(=O)c4ccco4)C[C@@H]3C2=O)c1	-32.5
CN(C)S(=O)(=O)c1ccc(-c2nc(C#N)c(NC(C)(C)C)o2)o1	-2.58
O=C(Cc1ccccn1)N1CCN2C[C@H](Oc3cccc(F)c3)C[C@H]2C1	-20.8
COCC(=O)Nc1cnc(N2CCOCC2)nc1	-16
CCCN1CCN(C(=O)c2ccc(Cl)cn2)[C@H]2CS(=O)(=O)C[C@H]21	5.71
COc1ccccc1N1CCC(CNS(=O)(=O)c2c(C)nn(C)c2C)C1 (configuration not stated)	0.665
CC(C)c1nnc(NC(=O)CSCc2cc(=O)n3ccccc3n2)s1	-12.4
CCc1[nH]c2c(CNc3cc(C)nc(NC)n3)cc(C)cc2c1C	5.91
CC(=O)N1CCCN(C(=O)NCc2ccc(-c3ccn[nH]3)cc2)CC1	-4.03
CN(C)C(=O)c1cnc(-c2ccc3c(c2)OCO3)s1	70.4
c1coc(CN2C[C@@H]3CCCO[C@@H]3[C@H](N3CCCC3)C2)c1	-16.1
CC(C)c1noc(CN(CCC2CCCCC2)CC(N)=O)n1	-4.56
Cn1cc(-c2ncc3c(c2C(=O)O)CCN(CC2CCOC2)C3)cn1 (configuration not stated)	111
Cc1cc(CN2C[C@H]3CCC[C@@]3(COCC3CCOCC3)C2)no1	-40.7
CCN(Cc1ccccc1)C(=O)c1cc(C2CCCN2C)ccn1 (configuration not stated)	-15.7
Cc1nc2cc(C3CCN(C(=O)c4ccccn4)CC3)nn2c(O)c1C	-23.4
COc1cccc(CNC[C@@]2(COc3cccnc3)C[C@@H](O)[C@@H](O)C2)c1	3.65
COc1ccsc1C(=O)Nc1cc(Cl)c(=O)n(C)c1	-16.3

Reference: ChEMBL document CHEMBL3988442, “University of Dundee, Small-Polar-MMV Screening Library” (2021)
